The full list was thinned out, with hits kept by preference.
Dicer inh: inhibitors of Dicer pre-microRNA processing, primary screen, biochemical, cat-ELCCA, chemiluminescence | 6% of 47,000 active | z-score at 25 µM | cat-ELCCA pre-miR-21 Dicer processing; active compounds read high | Endoribonuclease Dicer (Homo sapiens), Q9UPY3 | AID 1347074, 2019; in the data active means z-score above about 3, passing the limit was not always enough;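 further: plate controls were vehicle for no effect and no enzyme for full effect; higher signal means more uncleaved substrate so more Dicer inhibition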
Active calls of the source: *.

For CC(C)(C)NC(=S)N/N=C/c1c(Cl)cccc1Cl the results were Dicer inh -2.
Screening Cn1c(=O)c2c(N3CCOCC3)cc(=O)n(C)c2n(C)c1=O returned Dicer inh -0.02.
C1CCN(c2nnnc3c2sc2nc(N4CCOCC4)c4c(c23)CCCC4)CC1 was read as Dicer inh 1.4.
Screening COc1ccc(/C(O)=C2/C(=O)C(=O)N(CCCN3CCOCC3)C23C(=O)N(C)c2ccccc23)cc1 (centres undefined) returned Dicer inh 1.9.
For CCOC(=O)CSC1=C(C#N)C(c2ccc(Br)cc2)CC(=O)N1 (centres undefined) the results were Dicer inh -0.16.
`Cc1ccc(OCC(=O)NN)c2c1CCC2` gave Dicer inh -0.96.
Screening Cc1cccc(C)c1-n1nnnc1SCc1cc(F)cc(F)c1 returned Dicer inh -0.09.
Screening C=CCN1C(=O)C(O)(CC(=O)c2cc(OC)ccc2OC)c2cc(Br)ccc21 (centres undefined) returned Dicer inh 3.5*.
For CC1=C(C(=O)Nc2cc(C)ccn2)C(c2ccc(F)cc2)C2=C(CC(C)(C)CC2=O)N1 (centres undefined) the results were Dicer inh 1.8.
`O=c1oc2ccccc2n1Cc1ccc(Cl)cc1` gave Dicer inh -0.45.
Screening CCOc1ccc2c(c1)C(=O)c1cc(O)ccc1-2 returned Dicer inh 1.
Screening Cn1nc(C(F)(F)F)c(-c2ccccc2)c1NC(=O)C1C2C=CC(C2)C1C(=O)O (centres undefined) returned Dicer inh 0.56.
For Cc1cc(C)c2[nH]c(C3C(=O)c4ccccc4C3=O)cc(=O)c2c1 the results were Dicer inh -0.03.
Screening N#CC1=C(SCC(=O)Nc2ccc(Cl)cc2)NC(=O)CC1c1cccs1 (centres undefined) returned Dicer inh -2.8.
Cc1cccc(NC(=S)N2CC(C)OC(C)C2)c1 (centres undefined) was read as Dicer inh -1.4.
COCCOC(=O)C1=C(C)NC2=C(C(=O)CCC2)C1c1ccccc1Br (centres undefined) was read as Dicer inh 0.47.
For CN(C(=O)c1ccc2c(c1)CCO2)C(C)(C)C the results were Dicer inh -0.86.
For O/N=C/c1c(-c2ccccc2Cl)[nH]c2ccccc12 the results were Dicer inh 1.7.
Screening Cc1cc(C)c(C#N)c(N2CCN(c3ccccc3)CC2)n1 returned Dicer inh 3.2*.
`Cc1coc(C)c1C(=O)CC1(O)C(=O)N(CCc2ccccc2)c2ccc(Br)cc21` (centres undefined) gave Dicer inh -0.43.
CSc1nc(-c2ccccc2)[nH]c(=O)n1 was read as Dicer inh 1.1.
Fc1ccccc1-c1nn2c(Cc3ccccc3)nnc2s1 was read as Dicer inh 0.65.
Screening CCOC(=O)c1cc(=O)c2c(O)cccc2o1 returned Dicer inh -0.64.
`O=C1/C(=C/c2ccsc2)CC/C1=C\c1cccs1` gave Dicer inh -1.6.
Clc1ccc(CSc2nnc(-n3cccc3)s2)cc1 was read as Dicer inh 1.9.
`CCOc1ccc(-c2n[nH]c(C)c2Oc2ccc(F)cc2)c(O)c1` gave Dicer inh 2.3.
For O=C(Oc1cccc2cccnc12)c1ccc(Br)cc1 the results were Dicer inh 4.6*.
For CCC(C)OC(=O)C(C)Oc1ccc2c(=O)c(Oc3ccc(C)cc3)coc2c1 (centres undefined) the results were Dicer inh 4.2*.
For CN(C(=O)Cn1c(-c2nonc2N)nc2ccccc21)c1ccccc1 the results were Dicer inh 4.1*.
CC(=O)Nc1ccc2c(c1)[n+](C)c(C)n2-c1ccccc1 was read as Dicer inh 0.47.
For Cc1cc(C)c2[nH]c(=O)cc(C(=O)O)c2c1 the results were Dicer inh 0.03.
Cc1nn(-c2ccccc2)nc1C(=O)Nc1nnc(Sc2ccnc3cc(Cl)ccc23)s1 was read as Dicer inh -0.35.
For CC(=NCc1ccc(C#N)cc1)c1c(C)cc(C)cc1O the results were Dicer inh 0.31.
Cc1cccc(C)c1OCC(O)Cn1cnc2ccccc21 (centres undefined) was read as Dicer inh 0.99.
Screening c1ccc(-c2ccc(-c3nc(-c4ccccn4)no3)cc2)cc1 returned Dicer inh 5.2*.
`CCOC(=O)CC(=O)CSc1nc(N)c2c3c(sc2n1)CCCC3` gave Dicer inh 5.5*.
For CCOC(=O)c1oc(C(=O)OCC)c(O)c1O the results were Dicer inh -2.5.
Screening Cc1c2c(=O)n(-c3nc4ccccc4s3)nc-2cc(O)n1CCc1c[nH]c2ccccc12 returned Dicer inh 1.5.
O=C1CC(c2ccccc2)CC(O)=C1C=Nc1ccccc1Cl (centres undefined) was read as Dicer inh 1.8.
Screening COc1ccc2sc(C)[n+](CCC(=O)O)c2c1 returned Dicer inh -6.3.
`CCOc1ccc(/C(O)=C2/C(=O)C(=O)N(CCCOC)C23C(=O)N(CC)c2ccccc23)cc1` (centres undefined) gave Dicer inh -7.4.
`Cc1ccc(N2C(=O)CC(Sc3nnc(-c4ccccc4O)o3)C2=O)cc1` (centres undefined) gave Dicer inh -0.16.
Screening CC(C(=O)c1ccccc1)C1(O)C(=O)N(C)c2ccccc21 (centres undefined) returned Dicer inh -1.6.
For CC(C)(C)c1cc(Oc2ncccc2[N+](=O)[O-])ccc1Oc1ncccc1[N+](=O)[O-] the results were Dicer inh -0.71.
For O=C(O)C1C2C=CC(C2)C1C(=O)NCc1ccccn1 (centres undefined) the results were Dicer inh -1.3.
Screening Fc1ccc(CN2CCN(C3CCCCC3)CC2)cc1 returned Dicer inh -0.45.
`N#CC(C(=O)c1cccs1)=C1SCCS1` gave Dicer inh 3.8*.
For CCn1c(NCc2cc(Cl)ccc2O)nc2ccccc21 the results were Dicer inh 3*.
For O=C(CCc1ccc(O)cc1)NNC(=S)Nc1ccc(Cl)c(Cl)c1 the results were Dicer inh 0.05.
Screening COc1ccc(N2CCN(c3oc(COc4ccc(F)cc4)nc3C#N)CC2)cc1 returned Dicer inh -0.86.
Screening CCN(CC)CCn1c(NCc2cccc(Br)c2)nc2ccccc21 returned Dicer inh 3.9*.
`Cc1ccc2oc(-c3ccccc3)c(O)c(=O)c2c1` gave Dicer inh 1.8.
Screening Nc1nc2c(c(=O)[nH]1)C(c1ccccc1)CC(=O)N2 (centres undefined) returned Dicer inh 1.5.
Screening N#C/C(=N\OS(=O)(=O)c1ccc(Cl)cc1)S(=O)(=O)c1cccs1 returned Dicer inh -0.56.
CCCS(=O)(=O)c1cnc(SC)nc1N was read as Dicer inh 0.33.
For COC(=O)c1cnc(N2CCSCC2)nc1C(F)(F)F the results were Dicer inh 0.38.
`CCc1ccccc1NC(c1ccccn1)c1ccc2cccnc2c1O` (centres undefined) gave Dicer inh 8*.
Cc1ccc(C2C=C(c3ccccc3)Nc3nc(NS(=O)(=O)c4ccc(C)cc4)nn32)cc1 (centres undefined) was read as Dicer inh 4*.
For CCOC(=O)c1cc([N+](=O)[O-])ccc1Oc1cncc(Cl)c1 the results were Dicer inh -1.1.
Screening Nc1cccc(CCc2nc3cc4ccccc4cc3[nH]2)c1 returned Dicer inh 6.9*.
COc1ccc2c(c1)CCC1C2=NN(C)C1c1ccc(C(C)C)cc1 (centres undefined) was read as Dicer inh 1.1.
Screening O=C(Oc1ccc2c(c1)oc(=O)c1ccccc12)c1cccs1 returned Dicer inh 0.16.
CS(=O)(=O)N1CC(=O)Nc2ccccc21 was read as Dicer inh -1.7.
Screening Cc1cccc(Cl)c1NC(=S)NC1CCCC1 returned Dicer inh -0.44.

Bioassay records (PubChem BioAssay)
